Test results reported in PubChem BioAssay (NCATS).
Values without a mark were called inactive. Results filed as inconclusive are left out. Calls of active or inactive are those of the source. Unless noted, the call rests on the fitted dose curve; in most records, active means well fitted curve in the direction sought with a large enough effect; inconclusive means small, poorly fitted or top-dose-only effect, or another doubt; inactive means no such curve, though single readings can be large; an effect the other way counts as inactive or inconclusive.

Experiments:
Tov-21-G = assay: Primary qHTS to identify gynecologic anti-cancer compounds using libraries of approved drugs and bioactive compounds (AID 1345084); conditions: Gynecologic cancer cell panel viability, ATPlite luminescence, 48 h; series mostly up to 57.5 µM; further: on the % scale 0 is the no-effect control and ±100 the full control effect; nearly all actives have a fitted effect of over 55% in size
Outline: (§1)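 Luminescence from the ATPlite ATP-monitoring reagent indicates viable cell number; lower signal means cytotoxicity. Cells received compound 16 h after seeding and were exposed for 48 h across five concentrations.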

Tov112D = assay: as above; conditions: Gynecologic cancer cell panel viability, ATPlite luminescence, 48 h; series mostly up to 57.5 µM
Outline: as §1

[1] = Drug repurposing screens with cells derived from glioblastoma tumor samples (AID 1345199); conditions: GBM patient neurospheres viability, ATP luminescence, 48 h; further: on the % scale 0 is the no-effect control and ±100 the full control effect; nearly all actives have a fitted effect of over 40% in size
Outline: (§2)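 Four patient lines of CD133+ GBM neurospheres were screened at several concentrations; hits were retested in those lines plus three slower-growing GBM lines, using 48-hour treatment and ATP-based viability.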

astro = assay: as above; conditions: viability, ATP luminescence, 48 h; series mostly up to 45.9 µM
Outline: as §2

[2] = qHTS assay for small molecule activators of the human pregnane X receptor (PXR) signaling pathway (AID 720659; call rule not given here; further: 0% is about no effect); conditions: DPX-2 HepG2 CYP3A4-luciferase, 24 h; series mostly up to 92.3 µM
[3] = qHTS assay to identify inhibitors of the type 1 interferon - major histocompatibility complex class I in skeletal muscle: Counter screen cell viability and HiBit confirmation (AID 1347412); conditions: iHSKM muscle cells + IFN-b, HiBiT or CellTiter-Glo, 24 h; further: nearly all actives have a fitted effect of over 60% in size; further: potency means the concentration at half of the fitted maximal effect; on activity change, negative = inhibition: on the % scale 0 is the no-effect control and ±100 the full control effect
Outline: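 CRISPR HLA-B*08:01-HiBit immortalized human myoblasts (C25cl48) stimulated with 4 ng/ml IFN-beta and compounds (12-point 1:3, top 46 uM final) for 24 h at 37 C. Duplicate plates read by HiBit lytic luminescence or CellTiter Glo ATP.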

[4] = at 46 µM (top of the series), tumour line A

Cc1ccc(C(C)C)cc2c(C)ccc1-2
Potency (Tov-21-G): inactive | Potency (Tov112D): inactive | activity, negative = cell killing ([1]; at 45.9 µM (top of the series), tumour line B): -9% | activity, negative = cell killing ([1]; at 45.9 µM (top of the series), tumour line D): 5.15% | activity, negative = cell killing ([1]; at 46.1 µM (top of the series), tumour line C): -3.49% | Potency (astro): inactive

CS(=O)(=O)c1ccc([C@@H](O)[C@@H](CF)NC(=O)C(Cl)Cl)cc1
activity, negative = cell killing ([1]; at 21.2 µM (top of the series), tumour line B): -19.6% | activity, negative = cell killing ([1]; at 21.2 µM (top of the series), tumour line D): -7.33%

C[C@H]1O[C@@H](n2cc(F)c(=O)[nH]c2=O)[C@H](O)[C@@H]1O
activity, negative = cell killing [1, 4]: -26.5%

NC(=O)c1ncn([C@@H]2O[C@H](CO)[C@@H](O)[C@H]2O)n1
activity, negative = cell killing [1, 4]: -27.6% | outcome [2]: inactive

CC[C@H]1CN2CCc3cc(OC)c(OC)cc3[C@@H]2C[C@@H]1C[C@H]1NCCc2cc(OC)c(OC)cc21
Potency ([3]; HiBiT): 0.787 µM (active)

CCN(CC)CCNC(=O)c1c(C)[nH]c(/C=C2\C(=O)Nc3ccc(F)cc32)c1C
Potency ([3]; HiBiT): 3.94 µM (active) | Potency ([3]; Viability): 7.01 µM (active)

CC(=O)O[C@@]12CO[C@@H]1C[C@H](O)[C@@]1(C)C(=O)[C@H](O)C3=C(C)[C@@H](OC(=O)[C@H](O)[C@@H](NC(=O)OC(C)(C)C)c4ccccc4)C[C@@](O)([C@@H](OC(=O)c4ccccc4)[C@H]21)C3(C)C
activity change, negative = inhibition ([3]; HiBiT, at 45.9 µM (top of the series)): -20.7%

[Cl][In]([Cl])[Cl]
outcome [2]: inactive
